# Records with an inconclusive call do not appear. Where a call stands in place of a potency, no number is given. Unmarked numbers belong to inactive results. Activity calls are given as the source filed them. Calls come from the whole dose curve; as a rule, active = well fitted inhibition curve with a large enough effect; inconclusive = small, poorly fitted or top-dose-only effect; inactive = flat fitted curve, though single readings scatter. Numbered stars: 1 amine (or outer) side, 2 acyl side, 3 side chain; on linkers, the order of the positions; unused ones are H or OH. Bridge positions count the residues as written; N and C are the ends. Square brackets hold non-standard residues; d marks the D form. Peptide text beside a SMILES is read from it. * marks the point of attachment. ξ: configuration not given here. ΔAla(Z-3-ureido) = NC(=O)N/C=C(\N)C(=O)O; ξDab(CH2SO3H) = NC(CCNCS(=O)(=O)O)C(=O)O; X2 = NC1=NC(O)CC(C(N[*:1])C(=O)[*:2])N1; X1 = NC1=NCCC(C(N[*:1])C(=O)[*:2])N1; Heptanoyl(6-Me) = CC(C)CCCCC(=O)*; ξβ3hOrn = NCCCC(N)CC(=O)*; Orn = NCCC[CH](N)C(=O)O; Dab = NCC[CH](N)C(=O)O; Dap = NC[CH](N)C(=O)O
# How the values were obtained:
# [1] = target: Ubiquitin carboxyl-terminal hydrolase 1 (Homo sapiens) (UniProt O94782); assay: Inhibitors of USP1/UAF1: Pilot qHTS (AID 504865); note: nearly all actives have a fitted effect of over 35% in size
# Sequence of Ubiquitin carboxyl-terminal hydrolase 1 (Homo sapiens) (O94782 whole entry, looked up): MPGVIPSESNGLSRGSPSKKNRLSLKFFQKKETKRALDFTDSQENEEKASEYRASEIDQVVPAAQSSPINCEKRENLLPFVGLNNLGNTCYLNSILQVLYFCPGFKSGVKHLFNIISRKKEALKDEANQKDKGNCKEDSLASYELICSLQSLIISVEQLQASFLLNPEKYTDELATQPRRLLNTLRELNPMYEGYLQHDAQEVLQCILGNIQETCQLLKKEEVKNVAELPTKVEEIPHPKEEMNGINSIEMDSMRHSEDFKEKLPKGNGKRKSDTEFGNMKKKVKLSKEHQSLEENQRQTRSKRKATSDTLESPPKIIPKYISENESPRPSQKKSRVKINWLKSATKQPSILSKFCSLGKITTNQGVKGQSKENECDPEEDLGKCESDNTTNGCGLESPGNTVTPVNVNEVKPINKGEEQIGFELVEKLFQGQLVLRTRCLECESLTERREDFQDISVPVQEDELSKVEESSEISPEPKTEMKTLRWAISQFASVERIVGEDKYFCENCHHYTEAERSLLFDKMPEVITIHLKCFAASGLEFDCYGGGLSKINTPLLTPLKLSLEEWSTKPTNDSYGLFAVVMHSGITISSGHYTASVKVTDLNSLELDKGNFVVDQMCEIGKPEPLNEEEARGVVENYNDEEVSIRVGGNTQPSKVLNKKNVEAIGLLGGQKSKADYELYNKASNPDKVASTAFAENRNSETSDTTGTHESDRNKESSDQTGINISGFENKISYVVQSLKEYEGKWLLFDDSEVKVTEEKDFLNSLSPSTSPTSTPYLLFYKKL
# How it was run: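 1nM USP1/UAF1 + cpd, 15 min RT; start w/ Ub-Rho 150nM final; kinetic FL 480/540 nm, 6 reads q60 s. Buffer 50mM HEPES pH 7.8, 0.5mM EDTA, 1mM TCEP, 0.01% Tween-20, 0.1 mg/ml BSA.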
# [2] = qHTS profiling for inhibitors of Plasmodium falciparum proliferation (AID 504749); for all read-outs here: nearly all actives have a fitted effect of over 60% in size; conditions: P. falciparum in erythrocytes, SYBR Green DNA, 72 h; for activity, negative = inhibition: at 28.7 µM (top of the series)
# How it was run: (§1)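 Each compound contacts P. falciparum-infected red blood cells for 72 h at 37 C; lysis buffer (Tris, EDTA, saponin, Triton X, SYBR Green I) is added and fluorescence measured next morning; values normalized to controls.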
# AA1029 = assay: as above; conditions: P. falciparum in erythrocytes, SYBR Green DNA, 72 h; series mostly up to 28.7 µM
# How it was run: as §1
# ATS189 = assay: as above; conditions: P. falciparum in erythrocytes, SYBR Green DNA, 72 h; series mostly up to 28.7 µM
# How it was run: as §1
# CP185 = assay: as above; conditions: P. falciparum in erythrocytes, SYBR Green DNA, 72 h; series mostly up to 28.7 µM
# How it was run: as §1
# CP201 = assay: as above; conditions: P. falciparum in erythrocytes, SYBR Green DNA, 72 h; series mostly up to 28.7 µM
# How it was run: as §1
# CP238 = assay: as above; conditions: P. falciparum in erythrocytes, SYBR Green DNA, 72 h; series mostly up to 28.7 µM
# How it was run: as §1
# CP252 = assay: as above; conditions: P. falciparum in erythrocytes, SYBR Green DNA, 72 h; series mostly up to 28.7 µM
# How it was run: as §1
# CP265 = assay: as above; conditions: P. falciparum in erythrocytes, SYBR Green DNA, 72 h; series mostly up to 28.7 µM
# How it was run: as §1
# CP286 = assay: as above; conditions: P. falciparum in erythrocytes, SYBR Green DNA, 72 h; series mostly up to 28.7 µM
# How it was run: as §1
# CP305 = assay: as above; conditions: P. falciparum in erythrocytes, SYBR Green DNA, 72 h; series mostly up to 28.7 µM
# How it was run: as §1
# CP325 = assay: as above; conditions: P. falciparum in erythrocytes, SYBR Green DNA, 72 h; series mostly up to 28.7 µM
# How it was run: as §1
# DFO2036 = assay: as above; conditions: P. falciparum in erythrocytes, SYBR Green DNA, 72 h; series mostly up to 28.7 µM
# How it was run: as §1
# FAB9 = assay: as above; conditions: P. falciparum in erythrocytes, SYBR Green DNA, 72 h; series mostly up to 28.7 µM
# How it was run: as §1
# PC15 = assay: as above; conditions: P. falciparum in erythrocytes, SYBR Green DNA, 72 h; series mostly up to 28.7 µM
# How it was run: as §1
# PC49 = assay: as above; conditions: P. falciparum in erythrocytes, SYBR Green DNA, 72 h; series mostly up to 28.7 µM
# How it was run: as §1
# Potency is the fitted concentration of half-maximal effect.
SMILES,Potency [1],"activity, negative = inhibition ([2]; parasite line A) [%]","activity, negative = inhibition ([2]; parasite line B) [%]",Potency (AA1029),Potency (ATS189),Potency (CP185),Potency (CP201),Potency (CP238),Potency (CP252),Potency (CP265),Potency (CP286),Potency (CP305),Potency (CP325),Potency (DFO2036),Potency (FAB9),Potency (PC15),Potency (PC49),Potency ([2]; parasite line A),Potency ([2]; parasite line B)
CCOC(=O)C(CS)NCCN[C@@H](CS)C(=O)OCC (stereo not given in full),inactive,-2.53,-3.46,inactive,inactive,inactive,inactive,inactive,inactive,inactive,inactive,inactive,inactive,inactive,inactive,inactive,inactive,–,–
NC(=O)CCC1NC(=O)C(Cc2ccccc2)NC(=O)C(Cc2ccc(O)cc2)NC(=O)CCSSCC(C(=O)N2CCCC2C(=O)NC(CCCN=C(N)N)C(=O)NCC(N)=O)NC(=O)C(CC(N)=O)NC1=O (stereo not given),inactive,9.46,7.06,inactive,inactive,inactive,inactive,inactive,inactive,inactive,inactive,inactive,inactive,inactive,inactive,inactive,inactive,–,–
CC(C)CC(NC(=O)C(COC(C)(C)C)NC(=O)C(Cc1ccc(O)cc1)NC(=O)C(CO)NC(=O)C(Cc1c[nH]c2ccccc12)NC(=O)C(Cc1cnc[nH]1)NC(=O)C1CCC(=O)N1)C(=O)NC(CCCN=C(N)N)C(=O)N1CCCC1C(=O)NNC(N)=O (stereo not given),inactive,11.9,5.86,inactive,inactive,inactive,inactive,inactive,inactive,inactive,inactive,inactive,inactive,inactive,inactive,inactive,inactive,–,–
CC1CCC2[C@](C)(CO)C(O)CC[C@]2(C)C12CCC(CO)(CCO)O2 (stereo not given in full),inactive,–,–,–,–,–,–,–,–,–,–,–,–,–,–,–,–,–,–
Cn1cc(O)nc1NC(=O)Nc1cccc(Cl)c1,inactive,-22.2,-22.3,inactive,inactive,inactive,inactive,inactive,inactive,inactive,inactive,inactive,inactive,inactive,inactive,inactive,inactive,–,–
O=C1/C(=C\c2cccs2)CCC/C1=C/c1cccs1,–,0.948,10.7,inactive,inactive,inactive,inactive,inactive,inactive,inactive,inactive,inactive,inactive,inactive,inactive,inactive,inactive,–,–
C=CC1=C(C(=O)O)N2C(=O)[C@@H](NC(=O)C(N=O)c3csc(N)n3)[C@H]2SC1 (stereo not given in full),inactive,6.56,16.7,inactive,inactive,inactive,inactive,inactive,inactive,inactive,inactive,inactive,inactive,inactive,inactive,inactive,inactive,–,–
O=C(/C=C/c1ccc(O)cc1)c1c(O)cc(O)cc1O,inactive,–,–,–,–,–,–,–,–,–,–,–,–,–,–,–,–,–,–
CCC(C)C1NC(=O)C(Cc2ccc(O)cc2)NC(=O)C(N)CSSCC(C(=O)N2CCCC2C(=O)NC(CC(C)C)C(=O)NCC(N)=O)NC(=O)C(CC(N)=O)NC(=O)C(CCC(N)=O)NC1=O (stereo not given),–,0.779,4.79,inactive,inactive,inactive,inactive,inactive,inactive,inactive,inactive,inactive,inactive,inactive,inactive,inactive,inactive,–,–
C[C@H]1O[C@@H](O[C@H]2[C@@H](O)C[C@H](O[C@H]3[C@@H](O)C[C@H](O[C@H]4CC[C@]5(C)C6CC[C@]7(C)[C@@H](C8=CC(=O)OC8)CC[C@]7(O)C6CC[C@@H]5C4)O[C@@H]3C)O[C@@H]2C)C[C@H](O)[C@@H]1O (stereo not given in full),inactive,–,–,–,–,–,–,–,–,–,–,–,–,–,–,–,–,–,–
O=C(/C=C/c1ccc(O)cc1)c1cccs1,inactive,–,–,–,–,–,–,–,–,–,–,–,–,–,–,–,–,–,–
COc1ccc(/C=C/C(=O)c2cccs2)cc1OC,inactive,–,–,–,–,–,–,–,–,–,–,–,–,–,–,–,–,–,–
NCCCC(N)CC(=O)NCC1NC(=O)C(CO)NC(=O)C(N)CNC(=O)C(C2CCN=C(N)N2)NC(=O)/C(=C/NC(N)=O)NC1=O (stereo not drawn) (H-[Dap]S[Dap](ξβ3hOrn)[ΔAla(Z-3-ureido)][X1]; lactam 1-C; configuration not given here),inactive,10.1,0.112,inactive,inactive,inactive,inactive,inactive,inactive,inactive,inactive,inactive,inactive,inactive,inactive,inactive,inactive,–,–
Cc1ccc2oc(-c3ccccc3)cc(=O)c2c1,inactive,–,–,–,–,–,–,–,–,–,–,–,–,–,–,–,–,–,–
COc1ccc(-c2oc3cc(OC)ccc3c(=O)c2O)cc1,inactive,–,–,–,–,–,–,–,–,–,–,–,–,–,–,–,–,–,–
C[C@H](C(=O)O)c1cccc(C(=O)c2ccccc2)c1,inactive,–,–,–,–,–,–,–,–,–,–,–,–,–,–,–,–,–,–
OC[C@H]1O[C@@H](n2cnc3c(NCc4ccccc4)ncnc32)[C@H](O)[C@@H]1O,inactive,–,–,–,–,–,–,–,–,–,–,–,–,–,–,–,–,–,–
CC(C)C[C@H](NC(=O)[C@@H](Cc1c[nH]c2ccccc12)NC(=O)[C@@H](Cc1ccc(O)cc1)NC(=O)[C@@H](CO)NC(=O)[C@@H](Cc1c[nH]c2ccccc12)NC(=O)C(Cc1cnc[nH]1)NC(=O)C1CCC(=O)N1)C(=O)N[C@@H](CCCN=C(N)N)C(=O)N1CCC[C@@H]1C(=O)NCC(N)=O (stereo not given in full),inactive,17.3,2.16,inactive,inactive,inactive,inactive,inactive,inactive,inactive,inactive,inactive,inactive,inactive,inactive,inactive,inactive,–,–
CN(C)c1ccc(O)c2c1C[C@@H]1C[C@H]3C(N(C)C)C(=O)C(C(N)=O)=C(O)[C@@]3(O)C(=O)C1=C2O (stereo not given in full),inactive,–,–,–,–,–,–,–,–,–,–,–,–,–,–,–,–,–,–
C[N+]1(C)C2CCC1CC(OC(=O)C(O)c1ccccc1)C2 (stereo not given),inactive,–,–,–,–,–,–,–,–,–,–,–,–,–,–,–,–,–,–
CC(C)C(NC(=O)C(CC(=O)O)NC(=O)C(CCCCN)NC(=O)C(N)CCCN=C(N)N)C(=O)NC(Cc1ccc(O)cc1)C(=O)O (stereo not given) (H-RKDVY-OH; configuration not given here),inactive,0.811,3.22,inactive,inactive,inactive,inactive,inactive,inactive,inactive,inactive,inactive,inactive,inactive,inactive,inactive,inactive,–,–
CCC(C)C1NC(=O)C(CCNCS(=O)(=O)O)NC(=O)C(NC(=O)C(CCNCS(=O)(=O)O)NC(=O)C(NC(=O)C(CCNCS(=O)(=O)O)NC(=O)CCCCC(C)C)C(C)O)CCNC(=O)C(C(C)O)NC(=O)C(CCNCS(=O)(=O)O)NC(=O)C(CCNCS(=O)(=O)O)NC(=O)C(C(C)CC)NC1=O (stereo not given) ({Heptanoyl(6-Me)}-[ξDab(CH2SO3H)]T[ξDab(CH2SO3H)][Dab][ξDab(CH2SO3H)]II[ξDab(CH2SO3H)][ξDab(CH2SO3H)]T; lactam 4-C; configuration not given here),44700 nM (active),-19.4,8.48,inactive,inactive,inactive,inactive,inactive,inactive,inactive,inactive,inactive,inactive,inactive,inactive,inactive,inactive,–,–
CCC1NC(=O)C(NC(=O)c2ncccc2O)C(C)OC(=O)C(c2ccccc2)NC(=O)C2CC(=O)CCN2C(=O)C(Cc2ccccc2)N(C)C(=O)C2CCCN2C1=O (stereo not given),inactive,-20.9,-28.7,inactive,inactive,inactive,inactive,inactive,inactive,inactive,inactive,inactive,inactive,inactive,inactive,inactive,inactive,–,–
O=C(/C=C/c1ccccc1)c1cccs1,inactive,–,–,–,–,–,–,–,–,–,–,–,–,–,–,–,–,–,–
COc1ccc(-c2nc3ccc(C4=C(C)CC(=O)NN4)cc3[nH]2)cc1,–,–,-13,inactive,inactive,inactive,inactive,inactive,inactive,inactive,inactive,inactive,inactive,inactive,inactive,inactive,inactive,–,–
NCCCC(N)CC(=O)NC1CNC(=O)C(C2CC(O)N=C(N)N2)NC(=O)/C(=C/NC(N)=O)NC(=O)C(CO)NC(=O)C(CO)NC1=O (stereo not drawn) (ξβ3hOrn-[Dap]SS[ΔAla(Z-3-ureido)][X2]; lactam 1-C; configuration not given here),inactive,5.91,6.39,inactive,inactive,inactive,inactive,inactive,inactive,inactive,inactive,inactive,inactive,inactive,inactive,inactive,inactive,–,–
O=C(OCC1OC(OC(=O)c2cc(O)c(O)c(OC(=O)c3cc(O)c(O)c(O)c3)c2)[C@@H](OC(=O)c2cc(O)c(O)c(OC(=O)c3cc(O)c(O)c(O)c3)c2)C(OC(=O)c2cc(O)c(O)c(OC(=O)c3cc(O)c(O)c(O)c3)c2)C1OC(=O)c1cc(O)c(O)c(OC(=O)c2cc(O)c(O)c(O)c2)c1)c1cc(O)c(O)c(OC(=O)c2cc(O)c(O)c(O)c2)c1 (stereo not given in full),3980 nM (active),–,–,2510 nM (active),2510 nM (active),2820 nM (active),4780 nM (active),2510 nM (active),2510 nM (active),2510 nM (active),2240 nM (active),3380 nM (active),3010 nM (active),2240 nM (active),11200 nM (active),7940 nM (active),11200 nM (active),2510 nM (active),3550 nM (active)
CC(C)CC1NC(=O)C(CCCN)NC(=O)C(C(C)C)NC(=O)C2CCCN2C(=O)C(Cc2ccccc2)NC(=O)C(CC(C)C)NC(=O)C(CCCN)NC(=O)C(C(C)C)NC(=O)C2CCCN2C(=O)C(Cc2ccccc2)NC1=O (stereo not given) (cyclo(FPV[Orn]LFPV[Orn]L); configuration not given here),inactive,–,–,0.9 nM (active),2.2 nM (active),2.8 nM (active),3.4 nM (active),1.6 nM (active),1.3 nM (active),1.1 nM (active),0.8 nM (active),1.9 nM (active),1.1 nM (active),2.8 nM (active),10 nM (active),5.6 nM (active),7.1 nM (active),1.3 nM (active),1.3 nM (active)

# Reference: PubChem BioAssay (NCATS)
